# Only some compounds are listed: those with a hit (about 0.87% of all), similar ones and a draw of the others.
# KAT2A inh = qHTS Assay for Inhibitors of GCN5L2; Histone acetyltransferase KAT2A (Homo sapiens), Q92830; GCN5L2 HAT assay, ThioGlo1 CoA-SH fluorescence; Potency, µM (titrated, usually from 58.9 µM), without a hit: at the highest dose activity change, negative = inhibition, hits mostly inhibitors; actives 0.21% (n = 390,000); AID 504327, 2011
# Target sequence (Q92830 whole entry, looked up): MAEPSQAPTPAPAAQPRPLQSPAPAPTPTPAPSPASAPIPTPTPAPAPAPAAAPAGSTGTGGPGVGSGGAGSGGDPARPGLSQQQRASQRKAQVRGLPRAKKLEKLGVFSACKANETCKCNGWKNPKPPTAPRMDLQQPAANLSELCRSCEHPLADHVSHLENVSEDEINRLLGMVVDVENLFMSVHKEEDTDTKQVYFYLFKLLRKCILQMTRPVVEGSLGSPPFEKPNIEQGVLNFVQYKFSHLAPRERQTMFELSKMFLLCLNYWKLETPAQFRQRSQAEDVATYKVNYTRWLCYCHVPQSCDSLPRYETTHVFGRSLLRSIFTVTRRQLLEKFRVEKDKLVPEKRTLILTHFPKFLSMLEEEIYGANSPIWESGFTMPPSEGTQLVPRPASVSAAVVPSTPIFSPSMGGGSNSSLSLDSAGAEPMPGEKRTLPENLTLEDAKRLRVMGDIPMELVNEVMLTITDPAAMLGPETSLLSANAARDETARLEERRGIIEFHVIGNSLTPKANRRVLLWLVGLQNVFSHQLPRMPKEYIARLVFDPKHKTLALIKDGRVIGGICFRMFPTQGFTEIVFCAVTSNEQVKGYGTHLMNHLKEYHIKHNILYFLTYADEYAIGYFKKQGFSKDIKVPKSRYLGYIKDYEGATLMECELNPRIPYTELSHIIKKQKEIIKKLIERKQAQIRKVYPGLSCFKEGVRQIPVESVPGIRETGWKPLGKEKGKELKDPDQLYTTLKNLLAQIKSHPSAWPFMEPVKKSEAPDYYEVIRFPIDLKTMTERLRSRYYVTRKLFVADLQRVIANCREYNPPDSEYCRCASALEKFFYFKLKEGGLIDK
#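 GCN5L2 (20nM final) in 50mM HEPES, 0.1mM EDTA pH 7.5, 0.01% Tween-20 was preincubated 15 min at room temperature with compound, then given ThioGlo1 (50uM), H3(1-25) peptide (75uM) and acetyl-CoA (70uM); CoA-thiol fluorescence (Ex340/Em540) was read at 0 and 20 min.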
# TDP1 inh = qHTS Assay for Inhibitors of Tyrosyl-DNA Phosphodiesterase (TDP1) | Potency, µM (doses to about 130 µM), inactives show at the highest dose activity change, negative = inhibition, actives largely listed as inhibitors | recombinant TDP1, AlphaScreen DNA substrate cleavage | AID 485290, 2010 | actives 0.28% (n = 350,000); note: nearly all actives have a fitted effect of over 40% in size
#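 Recombinant E. coli-expressed Tdp1 (1 nM) preincubated with compound 15 min at RT, then 5'-biotin/3'-phosphotyrosine-FITC DNA substrate (15 nM) added for 5 min. AlphaScreen beads (10 ug/ml) added, 10 min RT; tyrosine-FITC cleavage read as signal loss.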
# BLM inh = qHTS Assay for Inhibitors of Bloom's syndrome helicase (BLM). RecQ-like DNA helicase BLM (Homo sapiens), P54132. recombinant BLM DNA unwinding, fluorescence dequenching. Potency, µM (doses to about 56.1 µM), without a hit: at the highest dose activity change, negative = inhibition, actives largely listed as inhibitors. actives 0.2% (n = 350,000). AID 2528, 2010;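 note: plate controls were vehicle for no effect and no enzyme for full effect; nearly all actives have a fitted effect of over 35% in size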
# APEX1 inh = qHTS Assay for Inhibitors of the Human Apurinic/apyrimidinic Endonuclease 1 (APE1) | recombinant APE1, TAMRA/BHQ-2 abasic DNA cleavage fluorescence | Potency, µM (highest dose often 65.8 µM), for the others: top-dose activity change, negative = inhibition, usual class: inhibitors | actives 0.35% (n = 350,000);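 note: plate controls were vehicle for no effect and reference inhibitor for full effect; nearly all actives have a fitted effect of over 55% in size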
#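 Substrate: short duplex with […] THF abasic site, 5'-TAMRA and 3'-BHQ-2, 50 nM final. APE1 at 0.75 nM, preincubated 15 min RT with compound. Fluorescence increase from first to third read measured activity.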
# RECQ1 inh = qHTS Assay for Inhibitors of RecQ-Like Dna Helicase 1 (RECQ1). ATP-dependent DNA helicase Q1 (Homo sapiens), P46063. RECQ1 DNA unwinding, red fluorescence kinetic read. Potency, µM (highest dose often 57.3 µM), without a hit: at the highest dose activity, negative = inhibition, hits mostly inhibitors. actives 0.54% (n = 240,000). AID 2549, 2010;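 note: plate controls were vehicle for no effect and no enzyme for full effect; nearly all actives have a fitted effect of over 30% in size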
#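 50 nM RECQ1T1 preincubated 15 min with compound in Tris pH 8.0 buffer with MgCl2, DTT, Tween-20 and 2.5 ug/ml poly(dI-dC); started with 200 nM TAMRA/BHQ-2 forked duplex and 2 mM ATP. Unwinding read as fluorescence (525/598 nm), two reads 2 h apart.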
# * hit, by the source's call; i = inactive; u = inconclusive; x = no result given; ! = a repeat was not active; [ ] = dose if it differs, or a comment. Calls come from the whole dose curve; as a rule, active = well fitted curve in the direction sought with a large enough effect; inconclusive = small, poorly fitted or top-dose-only effect, or another doubt; inactive = no such curve, though single readings can be large; an effect the other way counts as inactive or inconclusive. Unless noted, % is set by controls: 0 for no effect and ±100 for the full control effect; potency is the fitted concentration of half-maximal effect.
SMILES,KAT2A inh,TDP1 inh,BLM inh,APEX1 inh,RECQ1 inh
Nc1nnc(-c2cccc3ccccc23)o1,x,x,x,-2.7%,x
Cc1ccc(C(=O)/C=C/c2ccco2)c(O)c1,-16.6%,7.6%,-6.0%,1.9%,-9.5%
CN(C)CCNc1nc(S(=O)(=O)c2ccccc2)c(Cl)s1,-3.9%,-1.2%,-5.2%,-2.1%,-10.3%
CC1(C)CC2C1CC[C@]1(C)CCC3C(C(=O)O)CC(=O)O[C@]32C1 (some centres not stated),7.94µM*,14.0%[56.1 µM],-0.7%,-3.4%,1.1%
CC(=O)N1CCOc2cc(S(=O)(=O)NCc3ccccc3Cl)c(Cl)cc21,-9.2%,6.31µM*,-4.5%,20.1%,x
Cc1cc(SCC(=O)Nc2ccc3[nH]c(=O)[nH]c3c2)nc2ccccc12,-5.4%,44.7µM*,x,-12.7%,x
CCOc1ccc(N2CSC3=C(C#N)C(c4ccco4)CC(=O)N3C2)cc1 (configuration not stated),u,x,u,31.6µM*,u
O=C1c2ccccc2C(=O)N1c1cnc2ccccc2c1,x,1.3%,x,x,x
O=C(Cn1cncn1)NCc1cccc2ccccc12,3.55µM*,7.9%,-1.1%,u,-9.0%
COc1ccc(CN(Cc2ccccc2)C(=O)c2ccccc2O)cc1,x,11.2µM*,x,x,x
N#C/C(=C\c1ccc(O)c(O)c1)C(=O)NCCCCc1ccccc1,u,17.4%[56.1 µM],u,u,10µM*
Nc1cn(C2OC(CO)C(O)C2O)c(=O)[nH]c1=O (configuration not stated),-5.4%,56.2µM*,-1.1%,18.9µM*,x
CC(/C=C/c1ccc(C)o1)=C\C(=O)O,u,2.0%,1.7%,-0.5%,-6.8%
COc1cccc(C2c3c(ncn(-c4ccc(-c5ccccc5)cc4)c3=N)Oc3ccc4ccccc4c32)c1 (configuration not stated),x,3.2%,x,x,x
CCOC(=O)N1CCN(Cc2nc3cc(NC(=O)c4ccccc4Cl)ccc3n2C(C)C)CC1,-3.2%,0.5%,-10.0%,x,x
Fc1ccc(-c2cc(C(F)(F)F)nc(NCc3ccccc3)n2)cc1,-10.0%,5.9%,-4.1%,x,x
O=c1nc2c(O)cccn2c2c1c(=O)[nH]c1ccccc12,u,-5.7%,7.94µM*,4.5%,-7.6%
Cn1c(=O)cc(Nc2ccccc2)[nH]c1=O,-3.6%,x,-6.2%,54.2%,x
Cc1ccc(NC(=O)CN2C(=O)S/C(=C\c3ccc(-c4cccc(C(=O)O)c4C)o3)C2=O)cc1C,-0.1%,79.4µM*,u,u,12.4%
COc1ccc(-c2nn(-c3ccccc3)cc2C(=O)O)cc1,-5.8%,3.7%,0.0%,u,-9.1%
CCOC(=O)c1cccc(NC(=O)CC2C(=O)N(c3ccc(F)cc3)C(=O)N2C(C)C)c1 (configuration not stated),-2.7%,5.6%,-4.9%,x,x
O=C(OCc1cc(=O)n2c(n1)sc1ccccc12)c1ccc2c(=O)n3c(nc2c1)CCC3,-22.1%,50.1µM*,-13.4%,u,-21.5%
O=C(c1coc(=O)c(Br)c1)N1CCC(C(O)(c2ccccc2)c2ccccc2)CC1,-6.7%,0.0%,4.1%,2.0%,-17.2%
O=C1CCc2cc(S(=O)(=O)Nc3ccccn3)ccc2N1,x,-0.8%,x,x,x
Cc1cccc(OCC(=O)NC(Cc2ccccc2)C(=O)O)c1 (configuration not stated),0.8%,2.7%,1.7%,14.4%,-1.3%
SMILES,KAT2A inh,TDP1 inh,BLM inh,APEX1 inh,RECQ1 inh
O=C(O)c1cc(N=Nc2ccc(-c3ccc(N=Nc4ccc(O)c(C(=O)O)c4)cc3)cc2)ccc1O,3.16µM*,u,17.8µM*,8.91µM*,20µM*
Cn1c(=O)c2c(SCC(=O)N3CCN(c4ccccc4)CC3)nc(C3CC3)nc2n(C)c1=O,-0.9%,x,-1.7%,-3.2%,17.8µM*
O=S(=O)(O)c1cc(O)c2c(N=Nc3ccc(Nc4ccccc4)c4c(S(=O)(=O)O)cccc34)cc(S(=O)(=O)O)cc2c1,12.6µM*,9.1%,79.1%,x,x
CO[C@H]1C[C@H](O[C@H]2[C@H](C)[C@@H](O[C@@H]3O[C@H](C)C[C@H](N(C)C)[C@H]3O)[C@@H](C)C[C@]3(CO3)C(=O)[C@H](C)[C@@H](O)[C@@H](C)[C@@H](C)OC(=O)[C@@H]2C)O[C@@H](C)[C@@H]1O,x,x,x,-1.0%[21 µM],x
CC(C)(C)OC(=O)Cc1nnc(-c2cc3ccccc3[nH]2)o1,x,0.1%,x,x,x
NC(=O)C1CCN(c2nc(-c3cccc([N+](=O)[O-])c3)cs2)CC1,x,x,x,-8.0%,x
Cc1cccc(NC(=O)CCc2nc3sc4c(c3c(=O)[nH]2)CCCC4)n1,-24.7%,x,x,-27.6%,x
O=C(N/N=C/c1c(O)ccc2ccccc12)c1ccc(Br)o1,-10.9%,u,-18.4%,15µM*,x
Cc1ccc(CSc2nnc(SCC(=O)N/N=C/C=C/c3ccco3)s2)cc1,-18.5%,2.7%,u,35.5µM*,-25.6%
Cc1ccc(CNc2ccc(N3CCNCC3=O)cc2)cc1,x,x,x,-3.7%,x
Cn1c(=O)c(C(=O)COC(=O)c2cc(-c3ccco3)nc3ccccc23)c(N)n(Cc2ccccc2)c1=O,u,0.9%,u,u,31.6µM*
CCCCC(=O)Nc1ccc(C(=O)NNC(=O)c2ccc(C)c(Br)c2)cc1,-24.5%,x,-12.7%,25.1µM*,-9.3%
O=C(CN1C(=O)S/C(=C\c2ccc(-c3cc(C(=O)O)ccc3Cl)o2)C1=O)Nc1ccc2c(c1)OCO2,u,7.94µM*,10µM*,6.7µM*,x
O=C(O)c1ccc(CSc2nnc(-c3cccc([S+](=O)([O-])N4CCCC4)c3)n2-c2ccccc2)cc1,x,x,x,5.0%,x
CC(C)(C)n1ncc2c(=O)n(Cc3cccc(C#N)c3)cnc21,x,x,x,-6.2%,x
Cc1ccc(CNc2ncc(N3CCCCC3)cn2)cc1,x,x,x,13.0%,x
O=c1cc(-c2ccc(O)c(O)c2)oc2ccc3ccccc3c12,1.2%,x,x,0.423µM*,x
N#Cc1ccccc1S(=O)(=O)N1CCN(C(=O)c2cc3c(s2)CCC3)CC1,-14.3%,5.01µM*,x,5.32µM*,x
Cn1c(Cn2nnc3ccccc32)nnc1SCC(=O)N1c2ccccc2CCc2ccccc21,-11.5%,4.2%,-2.9%,u,-2.0%
Cc1ccc(NS(=O)(=O)c2ccc3c(c2)CCC(C)(C)O3)cc1C,x,0.2%,x,x,x

# Source: PubChem BioAssay
